The list is not random: actives were taken first. Their share in the collection is about 27%.
CYP2C19 inh – blocks human cytochrome P450 2C19 | P33261 | inhibition, % at 5 µM | CYP2C19 Supersomes, luciferin-H EGE luminescence, 30 min | actives 21% (n = 96,000);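 active = CYP2C19 inhibition above a set limit at 5 µM in the primary screen, cut at about 50% in these data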;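 also: plate controls were negative control wells for no effect and 2.5 mM tranylcypromine positive control for full effect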
CYP2C9 act – increases human cytochrome P450 2C9 activity; recombinant CYP2C9, luciferin-H conversion, luminescence; hits give high values; factor 1 = untreated enzyme, 0 = blocked; activation factor at 5 µM; actives 1.4% (n = 96,000);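 active = activation factor of 2 or more for CYP2C9 at a 5 µM dose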;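 also: 0 = sulfaphenazole-blocked wells and 1 = vehicle-only wells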
Cav3 T inh – inhibitors of human Cav3.2 T-type calcium channel; Cav3.2-expressing cells, Fluo-4 calcium fluorescence FDSS; hits give low values; actives 4% (n = 100,000); O95180; B-score at 10 µM;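 active = single-dose well whose peak fluorescence ratio is a statistical outlier from its plate by either plate-standardised score or position-corrected B-score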
Target sequence (O95180 whole entry, looked up): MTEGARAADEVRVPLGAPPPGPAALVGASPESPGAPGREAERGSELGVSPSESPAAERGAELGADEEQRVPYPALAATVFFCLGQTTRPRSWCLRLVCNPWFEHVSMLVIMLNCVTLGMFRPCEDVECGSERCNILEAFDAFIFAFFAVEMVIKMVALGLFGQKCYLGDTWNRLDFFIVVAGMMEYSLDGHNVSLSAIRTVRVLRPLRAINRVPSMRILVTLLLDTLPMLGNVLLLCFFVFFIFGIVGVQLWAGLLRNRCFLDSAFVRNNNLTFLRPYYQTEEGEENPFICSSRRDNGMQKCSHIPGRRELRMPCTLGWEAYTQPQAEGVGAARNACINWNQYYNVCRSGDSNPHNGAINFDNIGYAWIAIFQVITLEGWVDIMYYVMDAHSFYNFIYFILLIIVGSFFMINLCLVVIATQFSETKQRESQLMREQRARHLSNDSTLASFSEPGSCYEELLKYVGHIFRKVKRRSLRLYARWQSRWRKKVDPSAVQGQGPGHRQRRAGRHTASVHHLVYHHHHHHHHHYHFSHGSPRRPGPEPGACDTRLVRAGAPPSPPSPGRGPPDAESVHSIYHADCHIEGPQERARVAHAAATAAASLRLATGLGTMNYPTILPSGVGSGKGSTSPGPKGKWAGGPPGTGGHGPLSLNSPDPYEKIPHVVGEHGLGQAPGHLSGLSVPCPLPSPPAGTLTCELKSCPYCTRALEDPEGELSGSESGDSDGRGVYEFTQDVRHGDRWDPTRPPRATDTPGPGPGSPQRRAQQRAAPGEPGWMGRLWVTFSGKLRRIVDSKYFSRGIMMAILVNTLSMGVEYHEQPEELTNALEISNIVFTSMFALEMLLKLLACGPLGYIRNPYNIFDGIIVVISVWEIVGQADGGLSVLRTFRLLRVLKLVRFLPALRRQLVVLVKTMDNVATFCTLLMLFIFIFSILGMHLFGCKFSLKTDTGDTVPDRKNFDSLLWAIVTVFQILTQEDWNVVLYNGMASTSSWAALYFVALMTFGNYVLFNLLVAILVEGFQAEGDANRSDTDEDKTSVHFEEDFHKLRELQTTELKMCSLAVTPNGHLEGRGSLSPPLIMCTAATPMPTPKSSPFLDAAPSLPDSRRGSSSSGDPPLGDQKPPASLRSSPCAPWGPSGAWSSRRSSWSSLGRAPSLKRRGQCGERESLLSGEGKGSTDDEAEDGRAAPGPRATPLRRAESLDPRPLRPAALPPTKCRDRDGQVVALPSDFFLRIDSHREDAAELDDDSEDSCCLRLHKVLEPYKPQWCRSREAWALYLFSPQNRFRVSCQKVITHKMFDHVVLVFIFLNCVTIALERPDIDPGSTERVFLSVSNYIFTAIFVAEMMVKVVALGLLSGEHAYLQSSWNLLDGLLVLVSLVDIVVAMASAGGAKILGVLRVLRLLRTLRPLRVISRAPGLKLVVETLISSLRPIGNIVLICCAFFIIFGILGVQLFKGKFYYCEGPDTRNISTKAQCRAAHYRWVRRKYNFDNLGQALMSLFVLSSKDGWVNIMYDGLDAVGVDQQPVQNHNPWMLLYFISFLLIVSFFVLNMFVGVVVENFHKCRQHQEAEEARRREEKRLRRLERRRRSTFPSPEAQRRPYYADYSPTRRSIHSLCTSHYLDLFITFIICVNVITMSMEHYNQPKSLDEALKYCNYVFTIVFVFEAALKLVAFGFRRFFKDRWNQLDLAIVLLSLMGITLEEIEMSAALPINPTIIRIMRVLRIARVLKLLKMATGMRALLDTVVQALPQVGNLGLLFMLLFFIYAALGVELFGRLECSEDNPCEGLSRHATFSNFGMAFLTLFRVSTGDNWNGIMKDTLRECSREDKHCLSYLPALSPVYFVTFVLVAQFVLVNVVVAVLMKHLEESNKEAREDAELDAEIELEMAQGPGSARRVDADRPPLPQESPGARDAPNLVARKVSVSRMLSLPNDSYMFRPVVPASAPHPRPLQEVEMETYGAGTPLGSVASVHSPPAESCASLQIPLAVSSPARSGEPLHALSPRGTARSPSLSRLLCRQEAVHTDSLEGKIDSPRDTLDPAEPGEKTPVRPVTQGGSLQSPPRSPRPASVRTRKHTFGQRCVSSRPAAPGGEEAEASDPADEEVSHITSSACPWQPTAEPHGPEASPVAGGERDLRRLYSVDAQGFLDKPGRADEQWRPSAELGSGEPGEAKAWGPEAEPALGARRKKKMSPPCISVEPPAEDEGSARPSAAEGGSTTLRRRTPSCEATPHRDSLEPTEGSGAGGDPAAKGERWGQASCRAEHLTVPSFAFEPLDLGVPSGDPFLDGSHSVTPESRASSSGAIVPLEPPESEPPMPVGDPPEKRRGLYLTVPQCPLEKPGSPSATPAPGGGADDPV
CYP2C19 act – activators of human cytochrome P450 2C19; P33261; recombinant CYP2C19, luciferin-H EGE luminescence; hits give high values; 0 = fully inhibited enzyme, 1 = untreated enzyme; activation factor at 5 µM; 96,000 tested, under 10 active; AID 1025;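 active = activation factor of at least 2 at 5 µM in the primary screen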;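 also: 0 = wells with 2.5 mM tranylcypromine and 1 = vehicle-only wells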
PTK2B oligo ant – Pyk2 (human) oligomerization antagonism; actives 0.83% (n = 99,000); Q293 cells, Pyk2 FERM NanoBiT luminescence; hits give low values; Q14289; z-score (the deposit names both 25 µM and 10 µM);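 active = Z-score of -3 or lower, scaled per plate to the spread of control and sample wells; inactive = z-score above -3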;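 also: negative z-score means lost luminescence so less FERM oligomerization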
CYP2C9 inhib – blocks human cytochrome P450 2C9. CYP2C9 Supersomes, luciferin-H conversion, luminescence. inhibition, % at 5 µM. actives 20% (n = 96,000). AID 777;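 active = blocking of liver enzyme CYP2C9 beyond about 50% at 5 µM, limit read from the data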
The depositor's hits bear a star; . = not tested or not shown.

SMILES	CYP2C19 inh	CYP2C9 act	Cav3 T inh	CYP2C19 act	PTK2B oligo ant	CYP2C9 inhib
CSc1nc(C)c2c(n1)N(c1ccc(C(C)C)cc1)CC2	-5	0.9	.	1	-0.17	6
CCOc1ccc(N(CC)S(=O)(=O)c2ccc3c(c2)n(C)c(=O)c(=O)n3C)cc1	-3	0.6	0.042	1	.	44
COc1ncccc1-c1nnn(-c2ccc(F)cc2)n1	.	.	0.31	.	.	.
O=C(NCCc1ccc(O)cc1)c1ccc(Cl)cc1	42	2.3*	-0.079	0.6	-1.4	-131
CCOC(=O)Cc1c(C)c2ccc(N(CC)CC)cc2oc1=O	3	2.1*	.	1	0.84	-112
COc1cccc(Nc2nc(-c3ccc4c(c3)OCCO4)cs2)c1	19	0.5	-1.7	0.8	1.8	50
Cc1nnc(C)n1/N=C/c1cc(Br)ccc1O	0	0.9	-0.66	1	0.11	15
Cc1ccc(C(=O)Oc2oc(-c3ccco3)nc2C=Nc2ccc(Cl)cc2)cc1	30	0.6	0.8	0.7	0.69	38
C=CCc1ccc(OCCn2cccc2C=O)c(OC)c1	70*	0.6	-0.69	0.3	-0.91	39
CCC1CCCCN1C(=O)N[C@@H](Cc1ccccc1)C(=O)O (stereo partly drawn)	-2	1.1	1	1	0.25	-10
Cc1cccc(C)c1OCC(=O)N/N=C/c1ccc2c(c1)OCO2	8	0.9	-1.3	0.9	0.9	6
COC(=O)NCc1ccc2c(c1)OCO2	-2	1.2	-0.057	1	0.26	-15
CCSc1nnc(NC(=O)CSc2nccn2-c2cccc(C)c2)s1	33	0.4	-2	0.7	-1.2	63*
CCCSc1nnc2n(C)c(=O)c3c4c(sc3n12)CCC4	53*	0.4	0.057	0.5	0.14	61*
CCC(CC)c1nnc(NC(=O)CCCN2C(=O)c3ccccc3C2=O)s1	41	0.3	1.1	0.6	0.27	72*
COc1ccc(-n2c(SC3CCOC3=O)nc3ccccc32)cc1 (stereo not drawn)	51*	0.6	-1.5	0.5	-0.28	41
CCSc1nc(-c2ccc(OC)cc2)n(-c2nc3ccccc3s2)n1	12	0.5	-2.8	0.9	-0.67	54*
Cc1cc(C)cc(NC(=O)CSc2nnc(Cc3cccn3C)n2-c2ccc(F)cc2)c1	0	0.9	-13*	1	.	10
COc1cc(CNCCCN2CCOCC2)cc(Br)c1OCC(=O)N1CCCCC1	-9	1.1	0.54	1.1	-0.02	-9
COC(=O)CSc1nnc(-c2ccoc2C)n1-c1ccc(OC)cc1	39	0.9	0.55	0.6	-0.42	8
COc1ccc(N(CC(=O)Nc2nc3ccc(C)cc3s2)S(=O)(=O)c2c(C)nn(C)c2C)cc1	37	0.5	-3	0.6	.	48
CCOc1ccc(-n2nc3c(Cl)nnc(C)c3c2C)cc1	.	.	.	.	0.22	.
Cc1nn(-c2ccccc2)c2c1C(c1ccncc1)C(C#N)=C(N)O2 (stereo not drawn)	59*	0.3	0.69	0.4	-0.06	66*
CC(=O)Nn1c(C)nnc1-n1nc(C)cc1C	11	0.8	0.13	0.9	0.01	24
COc1cc2c(cc1NC(=O)CN1C(=O)NC3(CCc4ccccc43)C1=O)oc1ccccc12 (stereo not drawn)	2	0.6	0.14	1	-2.3	38
Cc1cc(N2CCCC2=O)cc(C)c1S(=O)(=O)NCCOc1ccccc1	88*	0.1	-3.6	0.1	1.2	92*
CN1CCN(c2ccccc2NC(=O)c2ccc(OCc3ccccc3)cc2)CC1	48	0.6	-1.8	0.5	0.2	40
CCc1cc2c(NCC3CCCO3)nc(C)nc2s1 (stereo not drawn)	.	.	-1.1	.	-0.05	.
CCOc1ccc2[nH]c(=O)c(CN(Cc3cccs3)C(CC)c3nnnn3C(C)(C)CC)cc2c1 (stereo not drawn)	63*	0.1	-6.2*	0.4	0.58	87*
CCCC(NS(=O)(=O)c1ccc(Br)cc1)C(=O)O (stereo not drawn)	25	0.8	-0.29	0.8	1.5	18

High-throughput results from PubChem.
